# Test results as given in the supplement of paper PMC10037445.
# “And” between values parts separate entries of the source, which are not always exact repeats. Identical values can stand only once. Whole data set: some 2,900 compounds, median “NF-kB SEAP reporter activity, fold change vs agonist alone” near 0.99, cut for the highest 2% near 2.6. The sample holds the highest values, similar compounds and a random draw of the others, so the mix is not that of the screen.
# Columns and labels:
# RAW-Dual [1] = assay: NF-kB SEAP reporter activity, fold change vs agonist alone; higher = enhanced NF-kB activity
# How it was run: (§1)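 Library stock was pin-tooled at 50 nL into 384-well plates of RAW-Dual macrophages (50,000 cells/well, DMEM), followed 1 h later by a PRR agonist, and the cells were kept at 37 °C, 5% CO2. Supernatant collected after 20 hours was read for IRF by QuantiLuc luminescence and for NF-κB by QuantiBlue absorbance at 620 nm. Reporter activity is fold change over agonist-alone wells, and a well counted as cytotoxic when its IncuCyte confluency was below 70% of agonist controls in both mask sets.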
# RAW-Dual [2] = assay: NF-kB SEAP reporter activity, fold change vs agonist alone; cytotoxicity flag (confluency mask): cytotoxic (confluency <70% of control); higher = enhanced NF-kB activity
# How it was run: as §1
# RAW-Dual [3] = assay: NF-kB SEAP reporter activity, fold change vs agonist alone; cytotoxicity flag (confluency mask): not cytotoxic; higher = enhanced NF-kB activity
# How it was run: as §1
# [4] = library stock concentration (final ~1000-fold dilution): 10 mM, cytotoxicity flag (confluency mask): cytotoxic (confluency <70% of control), agonist: Imiquimod (TLR7) […]
# [5] = library stock concentration (final ~1000-fold dilution): 10 mM, cytotoxicity flag (confluency mask): cytotoxic (confluency <70% of control), agonist: MPLA (TLR4) […]
# [6] = agonist: ODN 1826 (TLR9) 0.5 ug/mL
# [7] = agonist: Pam2CSK4 (TLR2/6) 0.1 ug/mL
# [8] = agonist: Pam3CSK4 (TLR2/1) 0.1 ug/mL
# [9] = library stock concentration (final ~1000-fold dilution): 10 mM, cytotoxicity flag (confluency mask): not cytotoxic, agonist: Imiquimod (TLR7) […]
# [10] = library stock concentration (final ~1000-fold dilution): 10 mM, cytotoxicity flag (confluency mask): not cytotoxic, agonist: MPLA (TLR4) […]
smiles,measurement,setting,value
Cl.Cl.OCCN1CCN(CC/C=C2/c3ccccc3Sc3ccc(C(F)(F)F)cc32)CC1,NF-kB SEAP reporter activity,RAW-Dual [1]; [4],1.58
same,NF-kB SEAP reporter activity,RAW-Dual [1]; [5],0.876
Cl.Cl.OCCN1CCN(CC/C=C2/c3ccccc3Sc3ccc(C(F)(F)F)cc32)CC1 (library stock concentration (final ~1000-fold dilution): 10 mM),NF-kB SEAP reporter activity,RAW-Dual [2]; agonist: LPS (TLR4) 0.1 ug/mL,0.443
same,NF-kB SEAP reporter activity,RAW-Dual [2]; [6],0.412
same,NF-kB SEAP reporter activity,RAW-Dual [2]; [7],0.431
same,NF-kB SEAP reporter activity,RAW-Dual [2]; [8],0.63
CC(=O)OC12COC1CC(O)C1(C)C(=O)C(O)C3=C(C)C(OC(=O)C(O)C(NC(=O)OC(C)(C)C)c4ccccc4)CC(O)(C(OC(=O)c4ccccc4)C21)C3(C)C (stereo unspecified) (library stock concentration (final ~1000-fold dilution): 10 mM),NF-kB SEAP reporter activity,RAW-Dual [3]; agonist: LPS (TLR4) 0.1 ug/mL,1.2
same,NF-kB SEAP reporter activity,RAW-Dual [3]; [6],0.995
same,NF-kB SEAP reporter activity,RAW-Dual [3]; [7],1.02
same,NF-kB SEAP reporter activity,RAW-Dual [3]; [8],0.841
CC(=O)OC12COC1CC(O)C1(C)C(=O)C(O)C3=C(C)C(OC(=O)C(O)C(NC(=O)OC(C)(C)C)c4ccccc4)CC(O)(C(OC(=O)c4ccccc4)C21)C3(C)C (stereo unspecified),NF-kB SEAP reporter activity,RAW-Dual [1]; [9],1.14
same,NF-kB SEAP reporter activity,RAW-Dual [1]; [10],1.24
CC(C(O)c1ccc(O)cc1)N1CCC(Cc2ccccc2)CC1.CC(C(O)c1ccc(O)cc1)N1CCC(Cc2ccccc2)CC1.O=C(O)C(O)C(O)C(=O)O (stereo unspecified),NF-kB SEAP reporter activity,RAW-Dual [1]; [9],1.14
same,NF-kB SEAP reporter activity,RAW-Dual [1]; [10],0.926
CC(C(O)c1ccc(O)cc1)N1CCC(Cc2ccccc2)CC1.CC(C(O)c1ccc(O)cc1)N1CCC(Cc2ccccc2)CC1.O=C(O)C(O)C(O)C(=O)O (stereo unspecified) (library stock concentration (final ~1000-fold dilution): 10 mM),NF-kB SEAP reporter activity,RAW-Dual [3]; agonist: LPS (TLR4) 0.1 ug/mL,1.19
same,NF-kB SEAP reporter activity,RAW-Dual [3]; [6],0.64
same,NF-kB SEAP reporter activity,RAW-Dual [3]; [7],1.04
same,NF-kB SEAP reporter activity,RAW-Dual [3]; [8],0.922
Cn1c(=O)cc(N2CCCC(N)C2)n(Cc2ccccc2C#N)c1=O (stereo unspecified),NF-kB SEAP reporter activity,RAW-Dual [1]; [9],1.08
Cn1c(=O)cc(N2CCCC(N)C2)n(Cc2ccccc2C#N)c1=O (stereo unspecified) (library stock concentration (final ~1000-fold dilution): 10 mM),NF-kB SEAP reporter activity,RAW-Dual [3]; agonist: LPS (TLR4) 0.1 ug/mL,1.04 and 1.31
same,NF-kB SEAP reporter activity,RAW-Dual [3]; [6],0.953 and 1.01
same,NF-kB SEAP reporter activity,RAW-Dual [3]; [7],1.16 and 1.1
same,NF-kB SEAP reporter activity,RAW-Dual [3]; [8],0.92 and 1.24
O=C(Nc1ccccc1C(=O)NC1CCCCNC1=O)c1cc2ccccc2s1 (stereo unspecified),NF-kB SEAP reporter activity,RAW-Dual [1]; [9],1.06
same,NF-kB SEAP reporter activity,RAW-Dual [1]; [10],1.16
O=C(Nc1ccccc1C(=O)NC1CCCCNC1=O)c1cc2ccccc2s1 (stereo unspecified) (library stock concentration (final ~1000-fold dilution): 10 mM),NF-kB SEAP reporter activity,RAW-Dual [3]; agonist: LPS (TLR4) 0.1 ug/mL,2.62
same,NF-kB SEAP reporter activity,RAW-Dual [3]; [6],1.04
same,NF-kB SEAP reporter activity,RAW-Dual [3]; [7],1.1
same,NF-kB SEAP reporter activity,RAW-Dual [3]; [8],1.47
CC12CC(O)C3CC1(OC1OC(CO)C(O)C(O)C1O)C3(COC(=O)c1ccccc1)C(=O)O2 (stereo unspecified),NF-kB SEAP reporter activity,RAW-Dual [1]; [9],0.925
same,NF-kB SEAP reporter activity,RAW-Dual [1]; [10],1.04
CC12CC(O)C3CC1(OC1OC(CO)C(O)C(O)C1O)C3(COC(=O)c1ccccc1)C(=O)O2 (stereo unspecified) (library stock concentration (final ~1000-fold dilution): 10 mM),NF-kB SEAP reporter activity,RAW-Dual [3]; agonist: LPS (TLR4) 0.1 ug/mL,1.33
same,NF-kB SEAP reporter activity,RAW-Dual [3]; [6],0.943
same,NF-kB SEAP reporter activity,RAW-Dual [3]; [7],1.11
same,NF-kB SEAP reporter activity,RAW-Dual [3]; [8],1.16
CN(c1ncccc1CNc1nc(Nc2ccc3c(c2)CC(=O)N3)ncc1C(F)(F)F)S(C)(=O)=O.Cl (library stock concentration (final ~1000-fold dilution): 10 mM),NF-kB SEAP reporter activity,RAW-Dual [2]; agonist: LPS (TLR4) 0.1 ug/mL,0.194
same,NF-kB SEAP reporter activity,RAW-Dual [2]; [6],0.29
same,NF-kB SEAP reporter activity,RAW-Dual [2]; [7],0.0618
same,NF-kB SEAP reporter activity,RAW-Dual [2]; [8],0.135
CN(c1ncccc1CNc1nc(Nc2ccc3c(c2)CC(=O)N3)ncc1C(F)(F)F)S(C)(=O)=O.Cl,NF-kB SEAP reporter activity,RAW-Dual [1]; [4],0.169
same,NF-kB SEAP reporter activity,RAW-Dual [1]; [5],0.247
CC1OC(OC2C(CO)OC(OC3C(CO)OC(O)C(O)C3O)C(O)C2O)C(O)C(O)C1NC1C=C(CO)C(O)C(O)C1O (stereo unspecified),NF-kB SEAP reporter activity,RAW-Dual [1]; [9],0.983
same,NF-kB SEAP reporter activity,RAW-Dual [1]; [10],0.951
CC1OC(OC2C(CO)OC(OC3C(CO)OC(O)C(O)C3O)C(O)C2O)C(O)C(O)C1NC1C=C(CO)C(O)C(O)C1O (stereo unspecified) (library stock concentration (final ~1000-fold dilution): 10 mM),NF-kB SEAP reporter activity,RAW-Dual [3]; agonist: LPS (TLR4) 0.1 ug/mL,1.19
same,NF-kB SEAP reporter activity,RAW-Dual [3]; [6],1.03
same,NF-kB SEAP reporter activity,RAW-Dual [3]; [7],1.02
same,NF-kB SEAP reporter activity,RAW-Dual [3]; [8],1.06
Nc1nc2cc(-c3ccc4ncc(C(=O)N5CCOCC5)n4c3)ccc2o1,NF-kB SEAP reporter activity,RAW-Dual [1]; [9],1.09
same,NF-kB SEAP reporter activity,RAW-Dual [1]; [10],1.09
CCOC(=O)c1cnc2ccc(-c3cncc(NS(=O)(=O)c4ccccc4)c3)cn12,NF-kB SEAP reporter activity,RAW-Dual [1]; [4],1.31
same,NF-kB SEAP reporter activity,RAW-Dual [1]; [5],2.94
Nc1nc2cc(-c3ccc4ncc(C(=O)N5CCOCC5)n4c3)ccc2o1 (library stock concentration (final ~1000-fold dilution): 10 mM),NF-kB SEAP reporter activity,RAW-Dual [3]; agonist: LPS (TLR4) 0.1 ug/mL,0.841
same,NF-kB SEAP reporter activity,RAW-Dual [3]; [6],1.02
same,NF-kB SEAP reporter activity,RAW-Dual [3]; [7],0.774
same,NF-kB SEAP reporter activity,RAW-Dual [3]; [8],0.811
CCOC(=O)c1cnc2ccc(-c3cncc(NS(=O)(=O)c4ccccc4)c3)cn12 (library stock concentration (final ~1000-fold dilution): 10 mM),NF-kB SEAP reporter activity,RAW-Dual [2]; agonist: LPS (TLR4) 0.1 ug/mL,7.43
same,NF-kB SEAP reporter activity,RAW-Dual [2]; [6],2.4
same,NF-kB SEAP reporter activity,RAW-Dual [2]; [7],1.68
same,NF-kB SEAP reporter activity,RAW-Dual [2]; [8],3.96
Cn1c(-c2ccccc2C(F)(F)F)nnc1C12CCC(c3noc(C4CC(F)(F)C4)n3)(CC1)CC2,NF-kB SEAP reporter activity,RAW-Dual [1]; [9],0.868
same,NF-kB SEAP reporter activity,RAW-Dual [1]; [10],1.3
Cn1c(-c2ccccc2C(F)(F)F)nnc1C12CCC(c3noc(C4CC(F)(F)C4)n3)(CC1)CC2 (library stock concentration (final ~1000-fold dilution): 10 mM),NF-kB SEAP reporter activity,RAW-Dual [3]; agonist: LPS (TLR4) 0.1 ug/mL,1.22
same,NF-kB SEAP reporter activity,RAW-Dual [3]; [6],0.41
same,NF-kB SEAP reporter activity,RAW-Dual [3]; [7],0.827
same,NF-kB SEAP reporter activity,RAW-Dual [3]; [8],1.16
CCCCCCOC(=O)c1cc(=O)c(O)c2c(O)c(O)c(OC)cc2c1 (library stock concentration (final ~1000-fold dilution): 1 mM),NF-kB SEAP reporter activity,RAW-Dual [3]; agonist: LPS (TLR4) 0.1 ug/mL,1.14
same,NF-kB SEAP reporter activity,RAW-Dual [3]; [6],0.931
same,NF-kB SEAP reporter activity,RAW-Dual [3]; [7],0.872
same,NF-kB SEAP reporter activity,RAW-Dual [3]; [8],0.85
CCCCCCOC(=O)c1cc(=O)c(O)c2c(O)c(O)c(OC)cc2c1,NF-kB SEAP reporter activity,"RAW-Dual [1]; library stock concentration (final ~1000-fold dilution): 1 mM, cytotoxicity flag (confluency mask): not cytotoxic, agonist: Imiquimod (TLR7) […]",1.03
same,NF-kB SEAP reporter activity,"RAW-Dual [1]; library stock concentration (final ~1000-fold dilution): 1 mM, cytotoxicity flag (confluency mask): not cytotoxic, agonist: MPLA (TLR4) […]",1.23
